In the supplement of paper PMC10849652:
Targets with a hit are over-represented here; the source holds about 7,900 in all. About 0.6% of all pairs of compound and target were hits. A number with no mark means an inactive call.

Assays:
Assay in all cases: log2 fold change, soluble protein after heating vs DMSO (PISA); higher = thermal stabilisation; K562 cells, 10 uM, 30 min; active = over 0.2 and 3.5 SD of the protein, either way, in both replicates (recomputed)
[1] = compound: CS(=O)(=O)c1ccc(-c2cnc(N)c(C(=O)Nc3ccccc3)n2)cc1
In short: (§1)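 Soluble protein was quantified by TMTpro 16plex LC-MS/MS after channel sums were equalised. It was obtained as the supernatant after 21,000xg for 90 min from pooled aliquots of K562 cells (2×10^6 cells/mL, 10 μM compound, 30 min) heated for 3 min across 48°C-58°C and extracted in PBS with 0.5% NP-40 at 4°C. Thermal stability values are relative to control samples and come from duplicates. They are given as log2 fold changes.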

[2] = compound: C[C@@H](Oc1cc(-c2cnn(C3CCNCC3)c2)cnc1N)c1c(Cl)ccc(F)c1Cl [crizotinib]
In short: as §1

[3] = compound: C[C@@H]1COCCN1C2=NC(=NC(=C2)C3(CC3)S(=O)(=O)C)C4=C5C=CNC5=CC=C4
In short: as §1

[4] = compound: C[C@H](C1=CC=C(C=C1)C(=O)NC2=C3C=CNC3=NC=C2)N
In short: as §1

[5] = compound: C[C@H](Nc1ncnc2nc[nH]c12)c1cc2cccc(Cl)c2c(=O)n1-c1ccccc1 [duvelisib]
In short: as §1

[6] = compound: Cc1cc(Nc2cc(CN3CCOCC3)c3nc(C)c(Cc4ccc(Cl)cc4F)n3n2)n[nH]1 [gandotinib]
In short: as §1

[7] = compound: Cc1cc(Nc2cc(N3CCN(C)CC3)nc(Sc3ccc(NC(=O)C4CC4)cc3)n2)n[nH]1 [tozasertib]
In short: as §1

[8] = compound: Cc1cc(SCc2sc(-c3ccc(C(F)(F)F)cc3)nc2C)ccc1OCC(=O)O
In short: as §1

[9] = compound: Cc1ccc(-n2nc(C(C)(C)C)cc2NC(=O)Nc2ccc(OCCN3CCOCC3)c3ccccc23)cc1 [doramapimod]
In short: as §1

[10] = compound: Cc1ccc(C(=O)N(CCCN)[C@@H](c2nc3cc(Cl)ccc3c(=O)n2Cc2ccccc2)C(C)C)cc1 [ispinesib]
In short: as §1

[11] = compound: Cc1ccc(NC(=O)c2ccc(CN3CC[C@H](N(C)C)C3)c(C(F)(F)F)c2)cc1Nc1nccc(-c2cncnc2)n1 [bafetinib]
In short: as §1

[12] = compound: Cc1cccc(CC(=O)N2CCc3c2ccc(-c2cn(C)c4ncnc(N)c24)c3F)n1
In short: as §1

[13] = compound: Cc1cn(-c2cc(NC(=O)c3ccc(C)c(Nc4nccc(-c5cccnc5)n4)c3)cc(C(F)(F)F)c2)cn1 [nilotinib]
In short: as §1

[14] = compound: Cc1nc(Nc2n[nH]c3c2CN(C(=O)N[C@H](CN(C)C)c2ccccc2)C3(C)C)c2sccc2n1
In short: as §1

[15] = compound: Cc1nc(Nc2ncc(C(=O)Nc3c(C)cccc3Cl)s2)cc(N2CCN(CCO)CC2)n1 [dasatinib]
In short: as §1

[16] = compound: Cc1ncc(-c2ccnc(Nc3ccc(S(C)(=O)=O)cc3)n2)n1C(C)C
In short: as §1

[17] = compound: Cn1cc(-c2ccc3c(c2)CCN3C(=O)Cc2cccc(C(F)(F)F)c2)c2c(N)ncnc21
In short: as §1

[18] = compound: Cn1cc(-c2ccc3nnc(C(F)(F)c4ccc5ncccc5c4)n3n2)cn1
In short: as §1

[19] = compound: Cn1cncc1[C@@](N)(c1ccc(Cl)cc1)c1ccc2c(c1)c(-c1cccc(Cl)c1)cc(=O)n2C [tipifarnib]
In short: as §1

[20] = compound: FC(F)(F)c1ccc(/C=C/c2nc(COc3ccc(CCCCn4ccnn4)cc3)co2)cc1 [mubritinib]
In short: as §1

Sequence of UniProt Q6VY07 (Q6VY07 whole entry, looked up): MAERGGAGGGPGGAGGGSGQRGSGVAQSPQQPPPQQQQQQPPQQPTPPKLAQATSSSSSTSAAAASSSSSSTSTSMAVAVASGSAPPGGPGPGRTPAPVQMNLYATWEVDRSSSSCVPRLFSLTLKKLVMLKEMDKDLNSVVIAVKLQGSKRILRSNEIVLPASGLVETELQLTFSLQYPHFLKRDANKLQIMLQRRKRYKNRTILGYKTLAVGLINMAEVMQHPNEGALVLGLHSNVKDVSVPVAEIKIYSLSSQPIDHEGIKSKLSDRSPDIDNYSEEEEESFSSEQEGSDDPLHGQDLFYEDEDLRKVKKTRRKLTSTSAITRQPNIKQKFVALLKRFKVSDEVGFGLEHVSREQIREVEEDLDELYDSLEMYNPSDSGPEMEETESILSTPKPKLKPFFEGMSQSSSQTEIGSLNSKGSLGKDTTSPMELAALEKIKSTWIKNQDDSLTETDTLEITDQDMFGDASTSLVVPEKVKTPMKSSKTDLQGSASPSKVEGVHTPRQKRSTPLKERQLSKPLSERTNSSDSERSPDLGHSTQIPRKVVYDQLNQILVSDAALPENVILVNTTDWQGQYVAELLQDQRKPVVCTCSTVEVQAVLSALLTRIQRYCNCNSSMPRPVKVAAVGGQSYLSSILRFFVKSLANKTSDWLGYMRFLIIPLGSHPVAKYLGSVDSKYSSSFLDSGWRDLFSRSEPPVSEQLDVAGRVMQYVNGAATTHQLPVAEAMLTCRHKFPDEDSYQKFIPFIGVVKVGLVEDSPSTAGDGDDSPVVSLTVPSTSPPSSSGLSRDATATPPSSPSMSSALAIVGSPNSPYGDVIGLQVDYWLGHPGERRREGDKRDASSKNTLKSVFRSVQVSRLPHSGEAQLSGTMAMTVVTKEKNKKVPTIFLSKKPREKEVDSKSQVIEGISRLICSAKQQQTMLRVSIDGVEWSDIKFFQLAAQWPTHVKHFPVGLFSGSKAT
Sequence of UniProt O15460 (O15460 whole entry, looked up): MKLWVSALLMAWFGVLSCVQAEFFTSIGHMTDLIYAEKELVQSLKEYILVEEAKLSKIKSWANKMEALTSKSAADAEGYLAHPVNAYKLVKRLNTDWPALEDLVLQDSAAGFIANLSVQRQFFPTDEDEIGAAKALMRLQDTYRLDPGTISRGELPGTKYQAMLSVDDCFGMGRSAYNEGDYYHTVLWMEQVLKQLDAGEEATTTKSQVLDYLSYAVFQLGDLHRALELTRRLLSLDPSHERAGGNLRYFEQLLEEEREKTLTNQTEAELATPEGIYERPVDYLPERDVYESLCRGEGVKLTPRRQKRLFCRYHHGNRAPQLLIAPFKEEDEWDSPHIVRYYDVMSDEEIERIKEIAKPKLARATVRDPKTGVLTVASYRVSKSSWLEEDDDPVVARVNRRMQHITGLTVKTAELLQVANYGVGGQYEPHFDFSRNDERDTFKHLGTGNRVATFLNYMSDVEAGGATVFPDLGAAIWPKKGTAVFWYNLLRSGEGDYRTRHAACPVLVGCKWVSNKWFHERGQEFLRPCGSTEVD
Sequence of UniProt Q96T76 (Q96T76 whole entry, looked up): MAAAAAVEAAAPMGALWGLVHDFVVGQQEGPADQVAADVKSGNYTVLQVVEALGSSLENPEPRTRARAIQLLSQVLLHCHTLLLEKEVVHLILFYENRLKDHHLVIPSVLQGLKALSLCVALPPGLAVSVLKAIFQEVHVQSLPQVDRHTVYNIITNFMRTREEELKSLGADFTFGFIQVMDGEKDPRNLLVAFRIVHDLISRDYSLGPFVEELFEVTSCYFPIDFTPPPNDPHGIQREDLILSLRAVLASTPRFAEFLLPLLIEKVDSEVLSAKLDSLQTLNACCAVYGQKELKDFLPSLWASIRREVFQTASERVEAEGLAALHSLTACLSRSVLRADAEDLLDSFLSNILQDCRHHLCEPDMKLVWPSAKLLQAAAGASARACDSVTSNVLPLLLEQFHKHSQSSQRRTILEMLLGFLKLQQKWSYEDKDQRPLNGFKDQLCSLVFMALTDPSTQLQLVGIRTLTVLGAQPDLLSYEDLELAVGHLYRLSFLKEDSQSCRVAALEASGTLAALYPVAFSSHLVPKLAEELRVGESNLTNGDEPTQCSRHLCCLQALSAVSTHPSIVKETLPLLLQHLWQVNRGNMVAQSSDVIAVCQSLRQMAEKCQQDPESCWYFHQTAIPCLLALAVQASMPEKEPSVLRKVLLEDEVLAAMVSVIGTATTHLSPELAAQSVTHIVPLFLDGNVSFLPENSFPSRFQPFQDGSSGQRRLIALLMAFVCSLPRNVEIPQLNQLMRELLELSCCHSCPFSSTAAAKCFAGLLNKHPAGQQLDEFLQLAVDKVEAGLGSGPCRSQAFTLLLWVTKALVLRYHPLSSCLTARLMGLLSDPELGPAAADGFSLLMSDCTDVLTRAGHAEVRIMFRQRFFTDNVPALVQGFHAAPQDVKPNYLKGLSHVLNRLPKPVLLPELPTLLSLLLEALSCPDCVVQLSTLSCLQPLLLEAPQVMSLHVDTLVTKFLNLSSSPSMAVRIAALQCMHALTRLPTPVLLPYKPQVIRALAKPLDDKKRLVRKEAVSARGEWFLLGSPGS
Sequence of UniProt Q9BWT6 (Q9BWT6 whole entry, looked up): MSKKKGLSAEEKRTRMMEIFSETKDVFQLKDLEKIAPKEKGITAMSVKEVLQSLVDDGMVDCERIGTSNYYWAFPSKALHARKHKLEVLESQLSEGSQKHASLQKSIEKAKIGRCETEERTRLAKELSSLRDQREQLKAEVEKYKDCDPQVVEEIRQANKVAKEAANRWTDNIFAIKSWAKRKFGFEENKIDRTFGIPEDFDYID
Sequence of UniProt Q9NZT2 (Q9NZT2 whole entry, looked up): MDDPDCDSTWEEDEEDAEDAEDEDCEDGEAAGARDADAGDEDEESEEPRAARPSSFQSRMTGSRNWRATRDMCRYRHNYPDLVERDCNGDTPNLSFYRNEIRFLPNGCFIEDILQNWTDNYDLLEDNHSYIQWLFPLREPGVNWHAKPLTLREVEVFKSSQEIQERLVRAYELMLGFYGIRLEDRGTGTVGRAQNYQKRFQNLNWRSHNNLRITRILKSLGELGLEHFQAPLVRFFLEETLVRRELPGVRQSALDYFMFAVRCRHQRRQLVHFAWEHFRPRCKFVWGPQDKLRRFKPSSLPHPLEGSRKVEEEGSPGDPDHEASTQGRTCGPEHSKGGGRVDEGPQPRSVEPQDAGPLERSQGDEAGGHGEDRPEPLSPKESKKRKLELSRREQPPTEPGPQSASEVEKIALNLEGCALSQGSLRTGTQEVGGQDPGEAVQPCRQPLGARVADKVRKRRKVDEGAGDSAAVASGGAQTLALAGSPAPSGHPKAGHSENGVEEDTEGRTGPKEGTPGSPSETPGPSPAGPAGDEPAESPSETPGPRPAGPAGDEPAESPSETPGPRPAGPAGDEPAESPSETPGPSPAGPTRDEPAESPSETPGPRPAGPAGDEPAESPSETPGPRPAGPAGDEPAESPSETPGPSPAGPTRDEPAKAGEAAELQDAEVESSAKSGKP
Sequence of UniProt O43809 (O43809 whole entry, looked up): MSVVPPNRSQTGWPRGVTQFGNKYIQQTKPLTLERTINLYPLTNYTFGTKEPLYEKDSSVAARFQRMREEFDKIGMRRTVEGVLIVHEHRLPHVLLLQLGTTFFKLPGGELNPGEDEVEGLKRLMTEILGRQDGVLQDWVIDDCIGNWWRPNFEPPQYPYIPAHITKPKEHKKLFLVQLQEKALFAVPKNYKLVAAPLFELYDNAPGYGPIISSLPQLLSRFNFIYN
Sequence of UniProt O00217 (O00217 whole entry, looked up): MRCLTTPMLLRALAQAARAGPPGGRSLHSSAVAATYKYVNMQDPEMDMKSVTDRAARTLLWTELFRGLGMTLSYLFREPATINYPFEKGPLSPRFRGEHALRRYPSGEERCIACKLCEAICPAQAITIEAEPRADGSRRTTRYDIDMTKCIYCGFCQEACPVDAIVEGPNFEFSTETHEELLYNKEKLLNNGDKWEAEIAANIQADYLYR
Sequence of UniProt P55786 (P55786 whole entry, looked up): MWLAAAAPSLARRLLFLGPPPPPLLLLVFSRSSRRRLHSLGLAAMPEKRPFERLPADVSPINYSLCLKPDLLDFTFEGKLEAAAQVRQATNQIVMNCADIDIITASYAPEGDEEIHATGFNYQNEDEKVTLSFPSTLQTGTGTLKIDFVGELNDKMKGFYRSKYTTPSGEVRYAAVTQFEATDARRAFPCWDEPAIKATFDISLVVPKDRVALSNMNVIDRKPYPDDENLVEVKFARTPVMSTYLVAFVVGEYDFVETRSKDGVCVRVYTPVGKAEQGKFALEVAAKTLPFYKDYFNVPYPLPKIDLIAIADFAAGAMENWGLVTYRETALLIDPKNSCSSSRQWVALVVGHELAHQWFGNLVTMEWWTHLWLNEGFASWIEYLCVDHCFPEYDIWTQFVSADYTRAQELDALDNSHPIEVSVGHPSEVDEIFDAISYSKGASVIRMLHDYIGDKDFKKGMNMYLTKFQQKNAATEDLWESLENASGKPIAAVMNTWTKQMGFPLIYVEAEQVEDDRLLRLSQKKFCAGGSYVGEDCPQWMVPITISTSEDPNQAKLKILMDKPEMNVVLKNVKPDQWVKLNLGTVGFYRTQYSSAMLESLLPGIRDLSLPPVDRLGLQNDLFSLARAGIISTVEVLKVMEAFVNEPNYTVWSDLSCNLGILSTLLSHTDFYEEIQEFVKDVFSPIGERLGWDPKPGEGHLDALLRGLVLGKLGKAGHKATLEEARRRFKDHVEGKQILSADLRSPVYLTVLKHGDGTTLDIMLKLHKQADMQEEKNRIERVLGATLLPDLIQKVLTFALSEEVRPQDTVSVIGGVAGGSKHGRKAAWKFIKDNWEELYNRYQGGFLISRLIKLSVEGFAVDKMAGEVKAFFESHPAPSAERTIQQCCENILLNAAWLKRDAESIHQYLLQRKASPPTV
Sequence of UniProt O95182 (O95182 whole entry, looked up): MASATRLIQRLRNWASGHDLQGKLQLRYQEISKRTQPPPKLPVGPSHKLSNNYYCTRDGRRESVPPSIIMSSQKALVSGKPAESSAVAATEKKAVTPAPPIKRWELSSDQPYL

| Target | log2 fold change [1] | log2 fold change [2] | log2 fold change [3] | log2 fold change [4] | log2 fold change [5] | log2 fold change [6] | log2 fold change [7] | log2 fold change [8] | log2 fold change [9] | log2 fold change [10] | log2 fold change [11] | log2 fold change [12] | log2 fold change [13] | log2 fold change [14] | log2 fold change [15] | log2 fold change [16] | log2 fold change [17] | log2 fold change [18] | log2 fold change [19] | log2 fold change [20] |
| --- | --- | --- | --- | --- | --- | --- | --- | --- | --- | --- | --- | --- | --- | --- | --- | --- | --- | --- | --- | --- |
| PACS1 (UniProt Q6VY07) | 0.013 | -0.053 | 0.051 | -0.015 | 0.033 | -0.018 | 0 | -0.014 | 0.06 | 0.042 | 0.008 | 0.02 | 0.051 | 0.038 | 0.018 | -0.018 | -0.006 | -0.098 | -0.002 | -0.021 |
| MRPS35 (UniProt P82673) | 0.004 | -0.043 | 0.016 | 0.166 | 0.016 | -0.039 | 0.032 | 0.101 | 0.005 | -0.277 (active) | 0.038 | 0.115 | -0.134 | 0.088 | -0.004 | -0.071 | -0.039 | 0.017 | 0.024 | 0.091 |
| OXSM (UniProt Q9NWU1) | 0.016 | 0.053 | 0.036 | -0.07 | -0.024 | -0.054 | 0.011 | -0.002 | -0.055 | 0.077 | -0.063 | -0.034 | 0.029 | -0.002 | 0.031 | -0.015 | 0.029 | 0.021 | -0.009 | 0.023 |
| NMT1 (UniProt P30419) | 0.085 | -0.17 | -0.058 | -0.032 | -0.003 | 0.066 | -0.012 | -0.003 | 0 | -0.164 | 0.064 | -0.026 | 0.049 | 0.06 | -0.012 | -0.003 | 0.026 | -0.001 | -0.026 | 0.076 |
| MMS19 isoform 8 (UniProt Q96T76) | 0.002 | -0.156 | 0.023 | 0.053 | 0.044 | -0.129 | 0.051 | 0.103 | 0.033 | -0.035 | -0.014 | 0.092 | -0.038 | -0.027 | -0.205 | -0.002 | -0.021 | 0.02 | -0.055 | -0.019 |
| P4HA2 (UniProt O15460) | 0.079 | 0.023 | -0.627 (active) | 0.178 | 0.037 | 0.021 | -0.005 | 0.053 | 0.069 | -0.088 | 0.012 | -0.007 | 0.056 | 0.04 | -0.057 | -0.008 | -0.102 | -0.02 | 0.007 | -0.059 |
| MND1 (UniProt Q9BWT6) | 0 | -0.217 | 0.005 | 0.018 | 0.016 | -0.076 | -0.152 | -0.024 | 0.009 | -0.184 | -0.168 | 0.042 | 0.032 | 0.003 | -0.037 | -0.015 | -0.056 | -0.132 | 0.04 | 0.043 |
| NDUFS8 (UniProt O00217) | 0.021 | -0.182 | 0.143 | -0.027 | 0.055 | -0.168 | -0.011 | 0.021 | -0.043 | -0.158 | -0.055 | 0.047 | -0.036 | -0.002 | -0.1 | -0.047 | 0.1 | 0.055 | -0.053 | 0.111 |
| NUDT21 (UniProt O43809) | -0.054 | 0.039 | -0.031 | -0.209 (active) | -0.01 | -0.059 | 0.013 | 0.039 | 0.007 | 0.116 | 0.074 | -0.071 | 0.033 | -0.798 (active) | 0.031 | 0.051 | 0.029 | -0.039 | -0.007 | -0.008 |
| OGFR (UniProt Q9NZT2) | 0.074 | -0.067 | 0.034 | 0.19 | -0.016 | -0.058 | 0.021 | 0.133 | 0.082 | -0.068 | -0.041 | 0.114 | -0.024 | -0.093 | -0.114 | -0.008 | 0.036 | -0.002 | 0.025 | 0.328 (active) |
| NHLRC2 (UniProt Q8NBF2) | 0.1 | -0.127 | 0.165 | -0.011 | 0.05 | -0.158 | -0.105 | 0.044 | -0.005 | -0.198 | -0.141 | 0.002 | -0.05 | -0.004 | -0.052 | -0.001 | 0.042 | 0.006 | -0.024 | 0.058 |
| MRPL50 (UniProt Q8N5N7) | -0.031 | 0.133 | 0.045 | -0.045 | -0.016 | 0.04 | 0.042 | 0.104 | 0.092 | 0.199 | -0.079 | -0.035 | 0.008 | 0.114 | 0.183 | -0.064 | 0.022 | 0.117 | -0.163 | -0.039 |
| NFATC2IP (UniProt Q8NCF5) | 0.014 | 0.023 | 0.195 | -0.009 | 0.121 | 0.011 | 0.03 | 0.045 | -0.03 | 0.024 | 0.065 | -0.029 | 0.001 | -0.153 | -0.096 | -0.146 | 0.097 | 0.049 | -0.003 | 0.051 |
| NPEPPS (UniProt P55786) | 0.019 | -0.14 | 0.122 | -0.039 | 0.063 | -0.03 | -0.066 | -0.012 | 0.013 | 0.082 | 0.031 | 0.011 | 0.002 | 0.121 | -0.083 | -0.063 | 0.085 | 0.02 | -0.032 | 0.102 |
| PAFAH1B2 (UniProt P68402) | 0.016 | -0.017 | -0.13 | -0.054 | 0.086 | 0.16 | -0.072 | -0.066 | 0.022 | -0.002 | -0.025 | 0.035 | 0.067 | -0.121 | -0.011 | -0.075 | 0.024 | 0.003 | 0.188 | 0.092 |
| NDUFA7 (UniProt O95182) | -0.004 | -0.103 | 0.02 | 0.039 | 0.012 | -0.12 | -0.101 | 0.07 | -0.041 | -0.118 | -0.056 | 0.124 | 0.016 | -0.025 | -0.145 | -0.059 | -0.005 | -0.061 | 0.002 | 0.247 (active) |
